Consider 34 compounds from PubChem BioAssay (Tox21).

Structures are written as SMILES. Several values for one entry are separate records, joined by “and”; a condition that tells them apart may be missing. Equal entries are not always repeated. Records with an inconclusive call do not appear. A call without a number means that no potency is given here. Activity calls are given as the source filed them. Calls come from the whole dose curve; as a rule, active = well fitted cell-killing curve with a large enough effect in the repeat runs; inconclusive = weak or mixed curves, or effect the other way; inactive = flat fitted curve, though single readings scatter. Starred links: 1 amine or outer side, 2 acyl side, 3 side chain; linkers in the order of their positions; H or OH if unused. Positions of bridges follow the written chain, without caps; N, C: chain ends. Non-standard residues stand in square brackets, D forms with d. Residues, ends and D or L forms follow the SMILES beside them. Chains are numbered I, II in the order given. Actinocin(9to1) = Cc1c2oc3c(C)ccc(C(=O)[*:1])c3nc-2c(C(=O)[*:2])c(N)c1=O; NMeV = CN[C@H](C(=O)O)C(C)C; Sar = CNCC(=O)O
Potency is the fitted concentration of half-maximal effect.

The first test can be described thus: qHTS assay to identify small molecule antagonists of the estrogen receptor alpha (ER-alpha) signaling pathway using the BG1 cell line in the presence of 0.1 nM 17-beta-estradiol - cell viability counter screen (AID 1259241). Note: nearly all actives have a fitted effect of over 40% in size. The conditions noted are these: VM7Luc4E2 (BG1) viability, CellTiter-Fluor protease, 22 h, 0.1 nM estradiol agonist added; series mostly up to 92.4 µM. The method in brief: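 CellTiter-Fluor read (30 min, 37C) on ER-alpha/ERE-luc VM7Luc4E2 cells; 22 hr compound treatment; agonist 0.1 nM E2 final; same-well multiplex.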
(In general: Quantitative high-throughput screening tests each substance at several concentrations.)
Regarding `CC(C)(C)NCC(O)c1cc(O)cc(O)c1` (configuration not stated), the Potency result is “inactive”.

Consider `Cc1c2oc3c(C)ccc(C(=O)N[C@@H]4C(=O)N[C@H](C(C)C)C(=O)N5CCC[C@H]5C(=O)N(C)CC(=O)N(C)[C@@H](C(C)C)C(=O)O[C@@H]4C)c3nc-2c(C(=O)N[C@@H]2C(=O)N[C@H](C(C)C)C(=O)N3CCC[C@H]3C(=O)N(C)CC(=O)N(C)[C@@H](C(C)C)C(=O)O[C@@H]2C)c(N)c1=O` (I: T[dV]P[Sar][NMeV] / II: T[dV]P[Sar][NMeV]; ester I:1-I:C, II:1-II:C; linker I:N-II:N via Actinocin(9to1)), for which the Potency was 26.6 µM (active).

Consider `C#CC(C)(CC)OC(=O)c1ccccc1C(=O)O` (configuration not stated), for which the Potency entry was “inactive”.

As for `CC(C)(C)NCC(O)COc1ccccc1OCC1CCCO1` (configuration not stated), the Potency entry is “inactive”.

Take `C=CS(=O)(=O)O`: the Potency result is “inactive”.

For the compound `CC(=O)C1=C(C)[C@@H]2C[C@@]3(C1)[C@H](C)CC[C@H]3C2(C)C`, the Potency result is “inactive”.

Consider `OCCN1CCNCC1`, for which the Potency result is “inactive”.

`C1COC(NC(C2CC2)C2CC2)=N1`: the Potency entry was “inactive”.

`Cc1cc(OCCOCC[N+](C)(C)Cc2ccccc2)ccc1C(C)(C)CC(C)(C)C`: the Potency entry was “inactive”.

As to `CCN(CC)C(=O)Nc1ccc(OCC(O)CNC(C)(C)C)c(C(C)=O)c1` (configuration not stated), the Potency entry was “inactive”.

With `Nc1nc2ccccc2[nH]1`, the Potency entry is “inactive”.

As to `c1ccc2c(c1)CCCC2C1=NCCN1` (configuration not stated), the Potency result is “inactive”.

Take `O=C(Cl)c1cccc(C(=O)Cl)c1`: the Potency entry is “inactive”.

As for `CCc1cc(C(C)(C)C)c(O)c(C(C)(C)C)c1`, the Potency result was “inactive”.

Turning to `Cc1ccc(-c2cc(C(F)(F)F)nn2-c2ccc(S(N)(=O)=O)cc2)cc1`, the Potency result is “inactive”.

In the case of `CCCCCCCCCCCCCC[P+](CCCC)(CCCC)CCCC`, the Potency was 60.8 µM (active) and 30.6 µM (active).

Turning to `CCC(CO)(CO)COCC(CC)(CO)CO`, the Potency result is “inactive”.

Take `Nc1cc(S(=O)(=O)O)cc2cc(S(=O)(=O)O)cc(O)c12`: the Potency was 27.3 µM (active).

Take `O=C(O)Cn1cnnn1`: the Potency result is “inactive”.

As for `Oc1ccc(Cl)cc1Cc1cc(Cl)ccc1O`, the Potency result was “inactive”.

For `c1cnc2cc3c(cc2n1)C1CNCC3C1`, the Potency entry was “inactive”.

`C=C(C)C(=O)O`: the Potency result is “inactive”.

On to `CCN(CC)CCOc1ccc(/C(=C(\Cl)c2ccccc2)c2ccccc2)cc1`, for which the Potency result is “inactive”.

For the compound `NCCCCCC(=O)O`, the Potency result was “inactive”.

Turning to `CC(C)CCOC(=O)c1ccc(N(C)C)cc1`, the Potency entry is “inactive”.

As for `CCCNC(C)C(=O)Nc1ccccc1C` (configuration not stated), the Potency result is “inactive”.

Take `CCOC(=O)C(C)C(C)=O` (configuration not stated): the Potency result was “inactive”.

A short description of another test: qHTS assay to identify small molecule antagonists of the androgen receptor (AR) signaling pathway using the MDA cell line in the presence of 0.5 nM R1881 - cell viability counter screen (AID 1259242). Note: nearly all actives have a fitted effect of over 45% in size. The conditions noted are these: MDA-kb2 viability, CellTiter-Fluor protease fluorescence, 16 h; series mostly up to 92.4 µM. The method in brief:
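Steps: plate MDA-kb2 cells, rest 5 hr at 37C without CO2; pin in compounds in DMSO; add R1881 to 0.5 nM final; incubate 16 hr; add CellTiter-Fluor, 30 min; read fluorescence.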
For `CC(C)(C)NCC(O)c1cc(O)cc(O)c1` (configuration not stated), the Potency result is “inactive”.

Turning to `CC(C)(C)NCC(O)COc1ccccc1OCC1CCCO1` (configuration not stated), the Potency result is “inactive”.

On to `COc1ccc(Cc2cnc(N)nc2N)cc1OC`, for which the Potency result was “inactive”.

Take `C=CS(=O)(=O)O`: the Potency result was “inactive”.

As for `CC(=O)C1=C(C)[C@@H]2C[C@@]3(C1)[C@H](C)CC[C@H]3C2(C)C`, the Potency entry was “inactive”.

As to `O=S(=O)(O)c1ccc2nc(-c3ccccc3)[nH]c2c1`, the Potency entry was “inactive”.

Take `Cc1scc2c1N(C(=O)CN1CCN(C)CC1)c1ccccc1NC2=O`: the Potency entry is “inactive”.

For the compound `COC(c1ccccc1)(c1ccccc1)[C@H](Oc1nc(C)cc(C)n1)C(=O)O`, the Potency result is “inactive”.

As for `OCCN1CCNCC1`, the Potency entry was “inactive”.

With `Cc1cc(OCCOCC[N+](C)(C)Cc2ccccc2)ccc1C(C)(C)CC(C)(C)C`, the Potency is 43 µM (active) and 26.6 µM (active).

For the compound `CN1C(=O)c2ccc([N+](=O)[O-])cc2C1=O`, the Potency result was “inactive”.

On to `CC(C)(C)c1ccccc1`, for which the Potency result was “inactive”.

Take `Nc1nc2ccccc2[nH]1`: the Potency entry was “inactive”.

As to `O=C(Cl)c1cccc(C(=O)Cl)c1`, the Potency result is “inactive”.

Turning to `CC[C@@H](N)CO`, the Potency entry is “inactive”.

As for `CCC(CO)(CO)COCC(CC)(CO)CO`, the Potency result is “inactive”.

As to `Nc1cc(S(=O)(=O)O)cc2cc(S(=O)(=O)O)cc(O)c12`, the Potency result was “inactive”.

For `c1cnc2cc3c(cc2n1)C1CNCC3C1`, the Potency entry is “inactive”.

With `C=C(C)C(=O)O`, the Potency entry was “inactive”.

With `CC(C)CCOC(=O)c1ccc(N(C)C)cc1`, the Potency entry is “inactive”.
